Screens: PubChem BioAssay, National Center for Advancing Translational Sciences (NCATS)
AID inhibitor = inhibitors of human activation induced cytidine deaminase | Q9GZX7 | AID deamination FRET fluorescence, UDG-coupled, 4 h | Potency, µM (doses to about 115 µM), hits mostly inhibitors | 91,000 compounds, 0.32% hits | AID 1347428; also: nearly all actives have a fitted effect of over 25% in size
Target sequence (Q9GZX7 whole entry, looked up): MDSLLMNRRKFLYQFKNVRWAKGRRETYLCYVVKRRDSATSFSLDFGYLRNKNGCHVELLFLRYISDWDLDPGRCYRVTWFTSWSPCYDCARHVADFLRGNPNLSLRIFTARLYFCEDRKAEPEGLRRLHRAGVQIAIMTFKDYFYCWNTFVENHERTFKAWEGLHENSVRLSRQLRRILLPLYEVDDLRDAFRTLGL
UDG counter = counter-screen for AID inhibitors: uracil-DNA glycosylase inhibition; 91,000 compounds, 0.14% hits; FRET deamination/UDG coupled assay, UDG read, 4 h; Potency, µM (highest dose often 115 µM), without a hit: at the top dose activity change, negative = inhibition, actives largely listed as inhibitors; AID 1347430; also: nearly all actives have a fitted effect of over 65% in size
* marks the source's active call; other numbers are inactive results; i = inactive; ? = inconclusive; [ ] = dose if it differs, or a comment. This is a sample that favours compounds with a hit; in the whole collection about 0.47% have one here. Calls follow the shape of the dose curve; as a rule, active = well fitted curve in the direction sought with a large enough effect; inconclusive = small, poorly fitted or top-dose-only effect, or another doubt; inactive = no such curve, though single readings can be large; an effect the other way counts as inactive or inconclusive. % is scaled to controls: 0 for no effect and ±100 for the full control effect; potency is read from the fitted curve at half-maximal effect.

SMILES | AID inhibitor | UDG counter
Cc1cccc(N2CCN(C(=O)c3cc4ccc5cccnc5c4[nH]3)CC2C)c1 (stereo not given) | 35µM* | ?
CCCOc1ccc(-c2nn(-c3ccccc3)cc2C2NC(=O)NC(C)=C2C(=O)OC)cc1 (stereo not given) | ? | -22%
Cc1ccc(COC(=O)c2ccccc2Nc2ccccc2)cc1 | i | 8%
CCc1ccc(NC(=O)C2CCCN(S(=O)(=O)c3ccc(F)cc3)C2)cc1 (stereo not given) | i | -1%
CC(C)CCn1c(C2CC(=O)N(Cc3ccc(F)cc3)C2)nc2ccccc21 (stereo not given) | i | -1%
CCNCC(O)COCc1ccccc1OC (stereo not given) | i | -6%
COCCCNC(=O)c1cc2c(-c3cccc(OC)c3)nn(C)c2s1 | i | -26%
COc1ccc(C2=C(O)C(=O)N(Cc3ccccn3)C2c2ccccc2F)cc1 (stereo not given) | i | -6%
Nc1c(S(=O)(=O)O)cc(Nc2ccc(Nc3nc(Cl)nc(Nc4ccc(S(=O)(=O)O)cc4)n3)c(S(=O)(=O)O)c2)c2c1C(=O)c1ccccc1C2=O | 22µM* | -19%
COc1ccc2c(c1)Cc1sc(NC(=O)c3cccc(F)c3)nc1-2 | ? | -10%
COc1ccc2[nH]c(C)c(C(=O)CN3CCC(C)CC3)c2c1 | i | 0%
COc1ccccc1N1CCN(C(=O)c2cc3c(-c4ccccc4F)nn(C)c3s2)CC1 | ? | -13%
CC(=O)N1CCN(c2oc(/C=C/c3ccccc3Cl)nc2C#N)CC1 | i | 25%
COc1ccc(N(C)C(=O)c2cn(C3CCCCC3)c(=O)c3c2c2ccccc2n3C)cc1 | 40µM* | ?
COc1cccc(C(=O)Nc2sc3c(c2C(N)=O)CCCC3)c1OC(F)F | i | -2%
COc1ccc(Cc2nnc(SCC(=O)c3ccc(Cl)cc3)n2CC(C)C)cc1 | i | -9%
CCCCOc1c(Cl)cc(C(=O)N(Cc2ccc(C)o2)C2CCS(=O)(=O)C2)cc1Cl (stereo not given) | ? | 89µM*
CC1CCCC/C1=N\NC(=S)Nc1ccccc1C(F)(F)F (stereo not given) | i | -17%
COc1cccc(/C=C/C(=O)c2ccc(O)c(CCCl)c2)c1 | i | -4%
Cc1ccc(-c2nc(CCNc3ncccc3C#N)co2)cc1 | i | -2%
Oc1ccc(NCc2ccccc2OCc2ccccc2)cc1 | 32µM* | 79µM*
COc1cccc(/C=C/C(=O)Oc2ccc(C#N)cc2OC)c1 | i | -2%
CN(C)c1ccc(CNC(=O)c2nccnc2N)cn1 | i | -12%
O=C(c1cccn2c(=O)c3cc(Cl)ccc3nc12)N1CCN(c2ccccc2F)CC1 | i | 79µM*
CC(=O)Nc1ccc(-c2csc(-c3ccccc3C)n2)cc1 | i | 0%
SMILES | AID inhibitor | UDG counter
Cc1ccc(-c2noc(CN(C(=O)COc3cc(C)cc(C)c3C)C(C)C)n2)cc1 | 79µM* | -19%
CC(/C=C/c1ccccc1)=N/Nc1ccc([N+](=O)[O-])cc1 | i | 2%
O/N=C\c1ccc(OCc2ccccc2Cl)cc1 | i | -5%
COC1=C(OC)C(=O)c2ccccc2C1=O | 45µM* | -17%
CCc1ccc(C(=O)c2cn(CC(=O)Nc3ccc(F)c(F)c3)c3cc(OC)c(OC)cc3c2=O)cc1 | i | -17%
Cn1nc(-c2ccc(OCC(=O)N3CCOCC3)cc2)c2ccccc2c1=O | i | 3%
CC(NC(=O)CNC(=O)c1cccs1)c1ccc2ccccc2c1 (stereo not given) | i | 8%
Cc1ccc2nc(Cl)c3cc(C(=O)N4CCCC(C)C4)sc3c2c1 (stereo not given) | 40µM* | -24%
CCOCCCn1c(=N)c(C(=O)NC(C)c2ccccc2)cc2c(=O)n3cccc(C)c3nc21 (stereo not given) | 22µM* | -21%
O=C(CCC1CCCC1)N1CCN(C(=O)c2cc(=O)c3ccccc3o2)CC1 | i | -2%
CCOc1cc(CNc2ccc(O)cc2)ccc1OCc1ccc(Cl)cc1 | ? | -7%
Cc1ccc(N2CCN(C(=O)c3c4c(nc5ccccc35)C(=O)N(C3CCCCC3)C4)CC2)c(C)c1 | ? | 2%
N#Cc1ccc(NCc2ccccc2Cl)cc1 | i | -3%
CC(=O)c1ccc(OCCC(=O)OCc2ccc(C#N)cc2F)cc1 | i | -7%
O=C(Nc1cc(F)ccc1F)c1ccc2ccccc2n1 | i | -2%
CCn1c(COc2ccc(Cl)cc2)nnc1SCC(=O)C(C)(C)C | i | 1%
CS(=O)(=O)Cc1ccc(CNCc2ccccc2Cl)cc1 | i | 16µM*
COc1ccc(N2CCN(C(=O)c3cc4c(-c5ccccc5F)nn(C)c4s3)CC2)cc1 | ? | -10%
Oc1ccc(NCc2ccccc2OCc2ccccc2Cl)cc1 | 32µM* | -18%
COc1ccc(CNc2oc(/C=C/c3cccc(OC)c3)nc2C#N)cc1 | i | 89µM*
CCOc1ccc(-n2c(C)nc3cc(C(=O)NCc4ccc(C)cc4)ccc32)cc1 | 32µM* | -15%
CCn1cc2nc(SCc3cccc(Cl)c3)n(Cc3ccc(C)cc3)c(=O)c2n1 | i | -16%
COC(=O)c1ccc(N2CC3=C(C2=O)C(c2ccccc2)NC(=O)N3C)cc1 (stereo not given) | i | -6%
CC/C=C(/C)C(=O)NC(C)c1cc(C)sc1C (stereo not given) | i | 3%
CC(=O)N1CCc2c(sc3c2c(=O)n(Cc2ccccc2)c(=O)n3Cc2cccc(Cl)c2)C1 | 32µM* | ?
Cc1cccc(Cn2c(-c3ccccc3)nc3ccccc32)c1 | ? | -19%[57.5 µM]
CC(C)(C)NC(=O)NC(=O)CSc1nc(-c2ccco2)nc2ccccc12 | i | -4%
Fc1ccccc1Cn1c(-c2ccccc2)nc2ccccc21 | 45µM* | ?
COc1cc(OC)c(NC(c2nnc(-c3ccccc3)o2)c2ccc(F)cc2Cl)cc1Cl (stereo not given) | i | -8%
O=C(O)COc1ccc(/C=N/O)cc1 | i | -4%
